In PubChem BioAssay AID1159580 (chemical genetic matrix, 2015):
Among all 5,500 compounds or so, about 2,000 (36%) were called active. Not shown: some 18% with an inconclusive outcome. Rule as the data show it: active = normalized growth mostly below about 0.91 (no sharp cut-off); inconclusive = no clear call, values can overlap the other calls; inactive = mostly above about 0.92. The list shows a part of the results.

Experiment: chemical genetic growth profiling, strain panel (AID 1159580);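 also: tested at 20 µM; growth read once vehicle control cultures reached saturation at 30 °C; 1 = growth at the plate median or of vehicle wells; lower values mean less growth of the strain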
Conditions: growth OD

Measured: normalized growth

Cc1cc(C(C)(C)C)c(O)c(C(C)(C)C)c1
active: S. cerevisiae deletion strains, locus YLR113W, strain HOG1, stronger effect = lower value 0.85 | S. cerevisiae deletion strains, locus YLR221C, strain rsa3, stronger effect = lower value 0.853 | S. cerevisiae deletion strains, locus YNL233W, strain BNI4, stronger effect = lower value 0.844 | S. cerevisiae deletion strains, locus YOL012C, strain htz1 2.14 [resistant]
inactive: S. cerevisiae deletion strains, locus YJR075W, strain HOC1, stronger effect = lower value 0.929 | S. cerevisiae deletion strains, locus YKL009W, strain mrt4, stronger effect = lower value 1 | S. cerevisiae deletion strains, locus YKL068W, stronger effect = lower value 0.978 | S. cerevisiae deletion strains, locus YKL085W, strain MDH1 (second series), stronger effect = lower value 1 | S. cerevisiae deletion strains, locus YKL085W, strain MDH1, stronger effect = lower value 1 | S. cerevisiae deletion strains, locus YKL160W, strain elf1, stronger effect = lower value 1 | S. cerevisiae deletion strains, locus YKL190W, strain CNB1, stronger effect = lower value 0.96 | S. cerevisiae deletion strains, locus YKR001C, strain vps1, stronger effect = lower value 0.927 | S. cerevisiae deletion strains, locus YKR026C, strain gcn3, stronger effect = lower value 0.978 | S. cerevisiae deletion strains, locus YKR091W, strain srl3, stronger effect = lower value 0.986 | S. cerevisiae deletion strains, locus YLL001W, strain dnm1, stronger effect = lower value 0.99 | S. cerevisiae deletion strains, locus YLL026W, stronger effect = lower value 0.954 | S. cerevisiae deletion strains, locus YLL041C, strain sdh2, stronger effect = lower value 0.978 | S. cerevisiae deletion strains, locus YLR027C, strain aat2, stronger effect = lower value 0.932 | S. cerevisiae deletion strains, locus YLR039C, strain RIC1, stronger effect = lower value 0.861 | S. cerevisiae deletion strains, locus YLR058C, strain SHM2, stronger effect = lower value 0.964 | S. cerevisiae deletion strains, locus YLR102C, strain apc9, stronger effect = lower value 0.989 | S. cerevisiae deletion strains, locus YLR258W, strain gsy2, stronger effect = lower value 0.997 | S. cerevisiae deletion strains, locus YLR262C, strain YPT6 (second series), stronger effect = lower value 0.956 | S. cerevisiae deletion strains, locus YLR262C, strain YPT6, stronger effect = lower value 0.85 | S. cerevisiae deletion strains, locus YLR268W, strain sec22, stronger effect = lower value 0.944 | S. cerevisiae deletion strains, locus YLR320W, strain mms22, stronger effect = lower value 0.904 | S. cerevisiae deletion strains, locus YLR330W, strain CHS5, stronger effect = lower value 0.99 | S. cerevisiae deletion strains, locus YLR342W, strain FKS1 (second series), stronger effect = lower value 1.09 | S. cerevisiae deletion strains, locus YLR342W, strain FKS1, stronger effect = lower value 0.975 | S. cerevisiae deletion strains, locus YLR357W, strain rsc2, stronger effect = lower value 0.966 | S. cerevisiae deletion strains, locus YLR370C, strain arc18, stronger effect = lower value 0.986 | S. cerevisiae deletion strains, locus YLR371W, strain rom2, stronger effect = lower value 1.01 | S. cerevisiae deletion strains, locus YLR384C, strain iki3, stronger effect = lower value 0.971 | S. cerevisiae deletion strains, locus YLR418C, strain cdc73, stronger effect = lower value 0.855 | S. cerevisiae deletion strains, locus YML016C, strain PPZ1, stronger effect = lower value 0.997 | S. cerevisiae deletion strains, locus YML032C, strain rad52, stronger effect = lower value 0.973 | S. cerevisiae deletion strains, locus YML120C, strain ndi1, stronger effect = lower value 0.938 | S. cerevisiae deletion strains, locus YML124C, strain tub3, stronger effect = lower value 0.995 | S. cerevisiae deletion strains, locus YMR058W, strain fet3, stronger effect = lower value 0.968 | S. cerevisiae deletion strains, locus YMR078C, strain ctf18, stronger effect = lower value 0.995 | S. cerevisiae deletion strains, locus YMR125W, strain sto1, stronger effect = lower value 0.989 | S. cerevisiae deletion strains, locus YMR129W, stronger effect = lower value 1 | S. cerevisiae deletion strains, locus YMR205C, strain PFK2, stronger effect = lower value 0.998 | S. cerevisiae deletion strains, locus YMR223W, strain ubp8, stronger effect = lower value 0.958 | S. cerevisiae deletion strains, locus YMR231W, strain pep5, stronger effect = lower value 0.989 | S. cerevisiae deletion strains, locus YMR263W, strain SAP30, stronger effect = lower value 0.898 | S. cerevisiae deletion strains, locus YMR307W, strain GAS1, stronger effect = lower value 0.901 | S. cerevisiae deletion strains, locus YNL067W, strain RPL9B, stronger effect = lower value 0.926 | S. cerevisiae deletion strains, locus YNL071W, strain lat1, stronger effect = lower value 0.997 | S. cerevisiae deletion strains, locus YNL128W, strain TEP1, stronger effect = lower value 0.874 | S. cerevisiae deletion strains, locus YNL153C, strain GIM3, stronger effect = lower value 0.917 | S. cerevisiae deletion strains, locus YNL183C, strain NPR1, stronger effect = lower value 0.938 | S. cerevisiae deletion strains, locus YNL209W, strain ssb2, stronger effect = lower value 0.993 | S. cerevisiae deletion strains, locus YNL248C, strain rpa49, stronger effect = lower value 0.904 | S. cerevisiae deletion strains, locus YNL250W, strain rad50, stronger effect = lower value 0.993 | S. cerevisiae deletion strains, locus YNL271C, strain bni1, stronger effect = lower value 1 | S. cerevisiae deletion strains, locus YNL298W, strain CLA4, stronger effect = lower value 0.962 | S. cerevisiae deletion strains, locus YNL307C, strain MCK1, stronger effect = lower value 0.98 | S. cerevisiae deletion strains, locus YNL322C, strain KRE1 (second series), stronger effect = lower value 1.01 | S. cerevisiae deletion strains, locus YNL322C, strain KRE1, stronger effect = lower value 0.975 | S. cerevisiae deletion strains, locus YNR049C, strain mso1, stronger effect = lower value 0.982 | S. cerevisiae deletion strains, locus YNR052C, strain pop2, stronger effect = lower value 1 | S. cerevisiae deletion strains, locus YOL006C, strain TOP1, stronger effect = lower value 0.888 | S. cerevisiae deletion strains, locus YOL147C, strain pex11, stronger effect = lower value 0.996 | S. cerevisiae deletion strains, locus YOR001W, strain rrp6, stronger effect = lower value 0.916 | S. cerevisiae deletion strains, locus YOR061W, strain CKA2, stronger effect = lower value 0.966 | S. cerevisiae deletion strains, locus YOR069W, strain VPS5, stronger effect = lower value 0.997 | S. cerevisiae deletion strains, locus YOR070C, strain gyp1, stronger effect = lower value 0.957 | S. cerevisiae deletion strains, locus YOR080W, strain dia2, stronger effect = lower value 0.99 | S. cerevisiae deletion strains, locus YOR083W, strain WHI5, stronger effect = lower value 0.986 | S. cerevisiae deletion strains, locus YOR106W, strain vam3, stronger effect = lower value 0.966 | S. cerevisiae deletion strains, locus YOR136W, strain idh2, stronger effect = lower value 0.974 | S. cerevisiae deletion strains, locus YOR144C, strain elg1, stronger effect = lower value 0.987 | S. cerevisiae deletion strains, locus YOR184W, strain ser1, stronger effect = lower value 1.01 | S. cerevisiae deletion strains, locus YOR231W, strain MKK1, stronger effect = lower value 0.916 | S. cerevisiae deletion strains, locus YOR265W, strain rbl2, stronger effect = lower value 0.992 | S. cerevisiae deletion strains, locus YOR270C, strain vph1, stronger effect = lower value 0.84 | S. cerevisiae deletion strains, locus YOR290C, strain snf2, stronger effect = lower value 0.954 | S. cerevisiae deletion strains, locus YOR316C, strain cot1, stronger effect = lower value 0.992 | S. cerevisiae deletion strains, locus YPL051W, strain arl3, stronger effect = lower value 0.954 | S. cerevisiae deletion strains, locus YPL055C, strain LGE1, stronger effect = lower value 0.798 | S. cerevisiae deletion strains, locus YPL078C, strain atp4, stronger effect = lower value 0.99 | S. cerevisiae deletion strains, locus YPL106C, strain sse1, stronger effect = lower value 0.917 | S. cerevisiae deletion strains, locus YPL240C, strain hsp82, stronger effect = lower value 0.985 | S. cerevisiae deletion strains, locus YPL241C, strain CIN2, stronger effect = lower value 0.98 | S. cerevisiae deletion strains, locus YPL256C, strain CLN2, stronger effect = lower value 0.922 | S. cerevisiae deletion strains, locus YPR119W, strain clb2, stronger effect = lower value 0.995 | S. cerevisiae deletion strains, locus YPR141C, strain kar3, stronger effect = lower value 0.97 | S. cerevisiae deletion strains, locus YPR163C, strain tif3, stronger effect = lower value 0.981 | S. cerevisiae deletion strains, locus YPR167C, strain met16, stronger effect = lower value 0.985 | S. cerevisiae deletion strains, strain wtn01, stronger effect = lower value 0.938 | S. cerevisiae strains, strain wild type, stronger effect = lower value 0.933
